# Test results published in the supplement of paper PMC11417369.
# Whole data set: some 25,000 sequences, median “ln(normalized median fluorescence intensity)” near 9.7, cut for the highest 2% near 11. This excerpt belongs to a sample that is enriched for the highest values.
# System: PfAP2-HC AP2 domain (GST-tagged)
# Experiment: gcPBM binding intensity (ln(normalized median fluorescence intensity)); higher = stronger DNA binding
# Summary of the method: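 Binding of GST-tagged P. falciparum DNA-binding domains, expressed in E. coli and used at about 25 μg on average, was carried out for 1 h in 1× PBS containing 1% milk, 0.2 mg/ml BSA, 0.5% salmon testes DNA and 0.03% Triton X-100. The target was an Agilent 4 × 180k array of primer-extended double-stranded 36-bp intergenic genomic probes plus negative controls, read with Alexa488 anti-GST antibody at 488 nm. Binding intensity is the highest Masliner-normalised natural-log median intensity across replicate spots of either probe orientation.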
row,Sequence,gcPBM binding intensity (ln)
1,TACGCGAAATGAATATGTACATATATGAGGGCATAT [XGTACX_site4293],9.75
2,CAATTTATAAAGAAAACACACATATACCTATATACA [CACACA_site6710],9.85
3,AAATAATATATTCCTTGTACTTATTTCAATGAATTC [XGTACX_site7719],9.64
4,AAAAGAAAATAAGAAACACACAAAAATATATAAAAA [CACACA_site3697],9.99
5,TAAATCCGCAGGCACACACACATATTAATAAAAAAA [CACACA_site3991],10.8
6,AATATATGGTTTCATGATATAAAATTCAATTTAATG [GTGCAC_negctrl_site610],9.51
7,AAAAAAAAAAAATTCACACACATATAAAAAATTAAG [CACACA_site728],10
8,TTAATATAAGCAAATACACACACACCGATATATATA [CACACA_site9269],11.1
9,AAAGAAAGAAAACACACACACATATATATATATCAA [CACACA_site3743],10.9
10,GAATAATATGGACATACACACATATACATACAGATA [CACACA_site5200],10.5
11,GGATATAACAAACACACACACACATATATATATATT [CACACA_site4141],11.2
12,AAACGTACATAATACACACACATGTATACATATAAA [CACACA_site2048],10.2
13,ATTTCTTATTAAATTACACACAAAGTAAATAAATCT [CACACA_site3924],9.54
14,ATGTTACTCAGACACACACACATAAAAAAACAAAAA [CACACA_site3249],10.4
15,AATAAAAAAAAAAAAAAAAAAAAAAAGACACTAAAA [CACACA_negctrl_site1075],9.53
16,AACACAGATAAATTAACACACACACCCATATATATA [CACACA_site9310],11.2
17,AAAAAAATTAGACACACACACACATATAAATATGTA [CACACA_site6618],10.8
18,GATATGTACTAATACACACACATATATATATATATA [CACACA_site1022],10.2
19,TAATATCATTTATGGGGTACCTCCTATTCTTATTTA [XGTACX_site1839],9.64
20,CACACCCACAGACACACACACACATATATAATATAT [CACACA_site594],11.4
21,AAACTTGTAAGAAACACACACACACGCATATAAATA [CACACA_site6518],10.7
22,AATATAATGCAATATACACACATATATTTCTCTTTT [CACACA_site7276],9.94
23,GAATATTAAACAAACACACACACATATATATATATA [CACACA_site3382],10.7
24,CATATATAAAAAAACACACACATATATATATATATA [CACACA_site1195],10.2

row,Sequence,gcPBM binding intensity (ln)
1,TACTTACCAAAATACACACACACACCCAATATATAA [CACACA_site1871],10.5
2,AAAAAAAACATACATACACACACATAAATATATATA [CACACA_site8864],11.4
3,ATTTATTTTTTACATTGTACATATTTATTCCTTTTA [XGTACX_site8028],9.95
4,TGAACACAGACAAATACACACAAAAAAAATAAATAA [CACACA_site4298],10
5,ACATAGATCATAGGTTGTACGAAGGTATCCTTTATT [XGTACX_site694],9.65
6,ATTCTCCATGTTTGATGTACTCATATGACGACGGAG [XGTACX_site4923],9.52
7,TATCAAAATTAGTATACACACAAAATTAATCAAATA [CACACA_site7117],9.86
8,CACATACATATATACACACACAAAATAATAAAATAA [CACACA_site2308],10.4
9,AATTTAACCACTAAAAGTACACACATATATACATAT [XGTACX_site8352],10.1
10,GATGATACGATTATCACACATTTATACTTTCTACAT [CACACA_site5669],9.85
11,AAAATACACGCATACACACACACACGCGCACATATA [CACACA_site6448],10.6
12,CTAATCGTGCACAACTGTACATTTGTCAAGGGCAAT [XGTACX_site8662],9.62
13,TATTAATACGGACACACACACACACTAGATAAAATA [CACACA_site4295],10.8
14,CACACGCACGAACACACACACACACGCATATAAATA [CACACA_site6302],10.9
15,GTTATATAAAAATATTGTACATTCTATATAAAGTCA [XGTACX_site4418],9.47
16,TAAGATATAAAAAATGTGCACATTAAAGTATTAATT,9.86
17,ATTATAATATTGTTATGTACATAAAAATTATTGAAT [XGTACX_site4476],9.82
18,TTCAAAAATATATAATGTACACAAATATAAAAGAAT [XGTACX_site1944],9.81
19,AATTCACATGTGAACTAAAAGAATATTATATATATA [CACACA_negctrl_site1632],9.55
20,ACGATATTTTTGGTGACACACATATATATATATATA [CACACA_site126],9.8
21,ATGCATAAAAGAAATACACACATAAATATATAAATA [CACACA_site2163],9.99
22,TTAATACCCAGACACACACACACAAAATAAAATACA [CACACA_site7968],11
23,ATATAGTATAATAAAAGTACATTTTGATTTTTTCTC [XGTACX_site1797],9.61
24,ATATTAAAAAAATATAAACACACAAAAAAAAAATAT [CACACA_site8283],9.91

row,Sequence,gcPBM binding intensity (ln)
1,AAAACTATAAAAATTTTACACACTGTTTTTAAATAA [CACACA_site3667],9.57
2,CACAACATATATATATATATATATATATATATGTGT [CACACA_negctrl_site28],9.39
3,ATCTTATATTATCACACACACACGCACAAAACAGAA [CACACA_site1463],10.3
4,TGAATATTTACTTTAGCACACAATTTGTATTTGATT [CACACA_site960],9.86
5,AATAAAAAAAAACGCACACACAAATATATTCCATTC [CACACA_site1224],10.4
6,AATTTTTTTTTTTTTTTTTTTTATATATGTGTGTGT [XGTACX_negctrl_site129],11
7,ATTTGGCAGAAACACACACACACACCCACCCACATA [CACACA_site589],10.5
8,AAAATTTATGGAAGGTGTACTGTTAATTATGTATAT [XGTACX_site6446],9.74
9,AGCACGCACAGACACACACACATATTTATATTTATA [CACACA_site6291],10.3
10,ATAAAGAAACATATATGTACTTATATATATATATAT [XGTACX_site5625],9.69
11,ATGATACATAAAGAATATAAAACATGAAATATAATA [CACACA_negctrl_site1461],9.79
12,TACAAACAGACATATACACACAAAAAAAAAATAAAA [CACACA_site2562],9.89
13,ACCGTGGGAAGACACACACACACACCCACATATATA [CACACA_site333],11
14,ACATCAAGCAGACACACACACACACCCACCCACCGA [CACACA_site371],10.7
15,TACTTACATATAATAACACACAAGAAAAAAATAAAA [CACACA_site1033],9.83
16,TATATTATTTATAGTAGTACATAAAATATAAATATT [XGTACX_site4417],9.48
17,CACGCGCACGAACACACACACACACGCATATAAATA [CACACA_site7103],11
18,TATATATATATATAAACACACATAAATATAAATATA [CACACA_site1121],9.88
19,TATATATATATATATTGTACATAATGTATATATGTT [XGTACX_site3448],9.74
20,TGCATATACGCAAGCACACATATATATATATATATA [CACACA_site1069],9.6
21,AAAAAATTAAAAATACGTACATATATACATATATAT [XGTACX_site4621],9.71
22,ATAGTATACAGACACACACACACACGGATATAAATA [CACACA_site6914],10.6
23,AAAGGATATGGACACACACACACATATATATATATA [CACACA_site8686],10.6
24,ACAAAATAAAAACACACACACAAACACAAAAAAATA [CACACA_site3390],11.4

row,Sequence,gcPBM binding intensity (ln)
1,AAGGTAAACGGACACACACACATACAAAAAAAAAAA [CACACA_site5961],11.3
2,CAATTTGGTGTACAGGTGCACATGCCTCACGATAAA [GTGCAC_site9650],9.61
3,AAATTACAAATACAAACACACAAATGTTTTTCATTC [CACACA_site3552],9.77
4,TATATTTGTACATGATATTTTTTTTTTCTTTTAAAA [CACACA_negctrl_site754],9.43
5,AAAAAAAAAAAACACACACACACACCGACAAAATAT [CACACA_site8411],10.8
6,TATAAAAGGAAACACACACACATATATATATATATA [CACACA_site939],10.5
7,AAAACACGCGGACACACACACACACCCACCCATATA [CACACA_site8688],11.6
8,AAAAAAACATGAAACACACACAAATATTTATTTATA [CACACA_site6967],10.2
9,TTTATAAAATTATTTGCATGTAACAATTATAAATTG [TGCATGCA_site1026],9.42
10,AAAAAAAAAAAAAACACACACATACAGACAAAAATG [CACACA_site83],11.5
11,TAAAATATAAAACACACACACATATATATATATATT [CACACA_site224],10.3
12,CATATACATAGACACACACACACATAAATAAATATA [CACACA_site6749],10.4
13,TACACCCACCAACACACACACACACTAATAAAAAAA [CACACA_site8060],11.3
14,ATACATATATATATATGTACACACATTAATAAAAAA [XGTACX_site6874],9.89
15,AAATGTTCTTAAAAATGAATAATATATATATATATA [CACACA_negctrl_site796],9.41
16,ACTTGACACCAACACACACACATATATAAAAAAAAA [CACACA_site756],11
17,AATATATATATATATACACACACACCGATATATATA [CACACA_site8158],11.2
18,TATACTCATGGACACACACACATACACAGACATACA [CACACA_site5024],10.4
19,TTATCACATTATTGCACACACATAAAGAAAAAAATA [CACACA_site2841],9.94
20,GGTACATACAGACACACACACAAAAAAAAAAAAATA [CACACA_site6844],11.2
21,AATAATAGAAGCACCCACCCACCACCACCCACACAT [CACACA_negctrl_site1033],10.9
22,TATATATATATAATATGTACATATATATATTCTTAA [XGTACX_site6154],9.49
23,TTTTACTTAAGACACACACACACAAAAAAAAAAAAA [CACACA_site6573],10.8
24,ACCTAAAAGGTATAATATATAAATAAAAAAAAAAAT [CACACA_negctrl_site134],9.72
